How the values were obtained:
Settings in all cases: concentration: 1 μM, replicates: in singlicate; n = 1
[1] = test system: MAP3K3
[2] = test system: MAP3K4
[3] = test system: MAP4K2
[4] = test system: MAP4K3
[5] = test system: MAP4K4
[6] = test system: MAP4K5
[7] = test system: MAPKAPK2
[8] = test system: MAPKAPK5
[9] = test system: MARK1
[10] = test system: MARK2
[11] = test system: MARK3
[12] = test system: MARK4
[13] = test system: MAST1
[14] = test system: T1, MEK1
T1 construct: gene MAP2K1

[15] = test system: T2, MEK2
T2 construct: gene MAP2K2

[16] = test system: T3, MEK3
T3 construct: gene MAP2K3

[17] = test system: T4, MEK4
T4 construct: gene MAP2K4

[18] = test system: T5, MEK5
T5 construct: gene MAP2K5

[19] = test system: T6, MEK6
T6 construct: gene MAP2K6

[20] = test system: MELK
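Also: KINOMEscan kinase panel screen.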

SMILES | %Inh [1] | %Inh [2] | %Inh [3] | %Inh [4] | %Inh [5] | %Inh [6] | %Inh [7] | %Inh [8] | %Inh [9] | %Inh [10] | %Inh [11] | %Inh [12] | %Inh [13] | %Inh [14] | %Inh [15] | %Inh [16] | %Inh [17] | %Inh [18] | %Inh [19] | %Inh [20]
Nc1nc(-c2ccc3c(N)n[nH]c3c2)cc(N2CCCCC2)n1 [GSK2228768] | 0% | 2% | 0% | 0% | 0% | 0% | 3% | 0% | 0% | 0% | 0% | 0% | 0% | 0% | 0% | 2% | 0% | 8% | 0% | 0%
Cl.Cn1ccc(-c2cccc(Nc3ccnc4cc(-c5nccs5)ccc34)c2)n1 [GW525701] | 0% | 10% | 14% | 0% | 20% | 0% | 21% | 0% | 28% | 100% | 0% | 0% | 12% | 0% | 0% | 0% | 8% | 86% | 0% | 0%
Cc1ccc(NC(=O)c2cccc(C#N)c2)cc1-c1ccc(C(=O)Nc2ccncc2)cc1 [GSK1398463] | 0% | 35% | 0% | 11% | 4% | 0% | 24% | 0% | 0% | 0% | 0% | 0% | 17% | 0% | 10% | 0% | 0% | 4% | 31% | 0%
Nc1nc(-c2ccccn2)c(-c2ccnc3ccccc23)s1 [GW548057] | 0% | 4% | 0% | 0% | 4% | 0% | 0% | 0% | 0% | 0% | 4% | 0% | 9% | 8% | 12% | 2% | 12% | 32% | 10% | 26%
FC(F)(F)c1ccc(-c2nn3ncccc3c2-c2ccnc(Nc3cccc(C(F)(F)F)c3)n2)cc1 [GW828205] | 21% | 8% | 0% | 0% | 4% | 0% | 0% | 0% | 3% | 0% | 13% | 0% | 12% | 4% | 28% | 0% | 0% | 4% | 0% | 0%
Clc1cc(Nc2ncnc3cc[nH]c23)ccc1OCc1ccccn1 | 27% | 10% | 0% | 0% | 4% | 6% | 5% | 0% | 13% | 0% | 5% | 4% | 45% | 17% | 23% | 19% | 11% | 76% | 17% | 0%
COC(=O)c1cccc(NC(=O)NCCNc2ccnc(Nc3ccc(F)cc3)n2)c1 [GSK1379883] | 0% | 0% | 0% | 0% | 0% | 0% | 24% | 0% | 0% | 0% | 0% | 2% | 0% | 1% | 0% | 0% | 13% | 9% | 0% | 17%
Fc1cccc(COc2ccc(Nc3ncnc4nn5ccccc5c34)cc2Cl)c1 [GW689066] | 0% | 0% | 0% | 0% | 0% | 0% | 4% | 0% | 0% | 0% | 0% | 0% | 23% | 0% | 0% | 0% | 8% | 45% | 0% | 5%
CCc1nc(-c2cccc(C)c2)c(-c2ccnc(NC(=O)c3ccccc3)c2)s1 | 22% | 0% | 0% | 0% |  | 0% | 0% | 0% |  | 0% | 0% | 28% | 25% | 5% | 2% | 7% | 4% | 54% | 0% | 22%
COC(=O)c1c(-c2ccccc2)c2cc(Cl)ccc2c(=O)n1Cc1ccc(S(C)(=O)=O)cc1 | 26% | 0% | 3% | 13% | 0% | 0% | 24% | 0% | 0% | 0% | 0% | 0% | 0% | 0% | 29% | 9% | 10% | 0% | 4% | 0%
Cc1cc(N2CCC(NS(=O)(=O)c3ccc(F)cc3)CC2)nc(Nc2cccc(C#N)c2)n1.O=C(O)C(F)(F)F [GSK1653537] | 0% | 40% | 0% | 0% | 5% | 3% | 23% | 0% | 0% | 0% | 0% | 9% | 0% | 0% | 0% | 0% | 78% | 19% | 62% | 5%
O=C(Nc1ccccc1)Nc1ccc(Oc2ccc3nccn3n2)cc1 | 9% | 21% | 0% | 0% | 0% | 0% | 0% | 0% | 0% | 0% | 9% | 7% | 0% | 17% | 32% | 0% | 0% | 0% | 0% | 10%
Cc1ccc(O)cc1Nc1cc(C(F)(F)F)nc2ccc(-c3ccncc3)cc12 [GW630823] | 0% | 0% | 0% | 0% | 0% | 0% | 0% | 0% | 0% | 9% | 0% | 4% | 0% | 0% | 5% | 0% | 0% | 0% | 0% | 0%
Clc1cccc(-c2nc(Nc3ccncc3)c3ccccc3n2)c1 [GW873004] | 20% | 23% | 0% | 0% | 17% | 3% | 0% | 0% | 0% | 0% | 32% | 23% | 53% | 10% | 21% | 0% | 0% | 14% | 0% | 31%
CC(C)(C)c1ccc(-n2cnc3c(N)ncnc32)cc1 [SKF-97263] | 0% | 10% | 11% | 5% | 6% | 6% | 23% | 8% | 0% | 0% | 0% | 0% | 0% | 0% | 10% | 0% | 21% | 44% | 0% | 13%
Cc1cccc(-c2nc(Nc3ccc4[nH]nnc4c3)c3ccccc3n2)n1 [GW867587] | 0% | 0% | 0% | 0% | 0% | 0% | 0% | 0% | 0% | 0% | 18% | 3% | 17% | 7% | 16% | 5% | 0% | 19% | 0% | 0%

SMILES | %Inh [1] | %Inh [2] | %Inh [3] | %Inh [4] | %Inh [5] | %Inh [6] | %Inh [7] | %Inh [8] | %Inh [9] | %Inh [10] | %Inh [11] | %Inh [12] | %Inh [13] | %Inh [14] | %Inh [15] | %Inh [16] | %Inh [17] | %Inh [18] | %Inh [19] | %Inh [20]
FC(F)(F)c1ccc(-c2cc(-c3c[nH]nc3-c3ccccn3)ccn2)cc1 [GW599550] | 0% | 0% | 0% | 0% | 60% | 8% | 28% | 0% | 0% | 0% | 0% | 2% | 0% | 5% | 0% | 0% | 18% | 8% | 0% | 0%
Fc1ccc(Nc2nccc(-c3c(-c4ccc(Cl)cc4)nn4ncccc34)n2)cc1F [GW829058] | 40% | 17% | 34% | 0% | 1% | 6% | 3% | 0% | 16% | 15% | 34% | 25% | 26% | 29% | 42% | 27% | 30% | 14% | 13% | 0%
CS(=O)(=O)CCNCc1nc(-c2ccc3ncnc(Nc4ccc(OCc5cccc(F)c5)c(Cl)c4)c3c2)cs1.Cl [GW583340] | 0% | 4% | 0% | 0% | 0% | 0% | 4% | 0% | 0% | 0% | 0% | 0% | 0% | 0% | 0% | 0% | 3% | 57% | 0% | 0%
CCC(CC)(CC)n1cnc2c(N)ncnc21 [SKF-97620] | 0% | 0% | 25% | 0% | 0% | 0% | 0% | 10% | 24% | 15% | 34% | 37% | 32% | 10% | 21% | 36% | 43% | 45% | 14% | 0%
Cn1ccc2ncnc(Oc3ccc(NC(=O)Nc4cccnc4)c(Cl)c3)c21 | 0% | 2% | 0% | 0% | 0% | 0% | 0% | 0% | 0% | 0% | 0% | 4% | 0% | 0% | 0% | 0% | 0% | 5% | 0% | 10%
Cl.Fc1ccccc1COc1ccc(Nc2ncnc3ccc(-c4nnc(C(F)(F)F)o4)cc23)cc1Cl [GW424170] | 0% | 15% | 0% | 0% | 0% | 0% | 0% | 0% | 0% | 0% | 0% | 0% | 0% | 0% | 0% | 0% | 28% | 10% | 0% | 0%
O=C(Nc1n[nH]c2nc(-c3ccco3)c(Br)cc12)c1ccc(CN2CCCC2)cc1.O=C(O)[C@H](O)[C@@H](O)C(=O)O [SB-742352] | 0% | 4% | 34% | 0% | 4% | 24% | 0% | 0% | 0% | 1% | 0% | 2% | 6% | 0% | 0% | 0% | 0% | 83% | 0% | 3%
OCCOCCn1ccc2ncnc(Nc3ccc(Oc4cccc(Cl)c4)c(Cl)c3)c21 | 0% | 0% | 0% | 0% | 0% | 0% | 0% | 0% | 25% | 0% | 0% | 31% | 0% | 8% | 40% | 0% | 0% | 89% | 0% | 0%
C[C@@H]1CCN(C(=O)CO)C[C@@H]1N(C)c1ncnc2[nH]ccc12 | 7% | 5% | 0% | 0% | 0% | 0% | 0% | 0% | 0% | 0% | 0% | 0% | 5% | 0% | 0% | 0% | 0% | 12% | 3% | 0%
Nc1n[nH]c2nnc(-c3ccccc3)cc12 [SB-517389] | 0% | 32% | 0% | 0% | 3% | 0% | 5% | 0% | 0% | 0% | 0% | 0% | 0% | 0% | 0% | 0% | 24% | 38% | 0% | 0%
CC(=O)Nc1n[nH]c2ncc(-c3ccccc3)cc12 [SB-548492] | 37% | 11% | 25% | 0% | 0% | 4% | 5% | 8% | 11% | 5% | 0% | 8% | 42% | 23% | 35% | 19% | 21% | 87% | 0% | 21%
Cn1ccc2ncnc(Nc3ccc(Oc4cccc(Cl)c4)c(Cl)c3)c21 | 15% | 17% | 14% | 0% | 1% | 0% | 0% | 14% | 0% | 25% | 0% | 9% | 0% | 29% | 31% | 1% | 17% | 99.6% | 27% | 0%
Cl.c1ccc(Cn2ncc3cc(Nc4ncnc5ccccc45)ccc32)cc1 [GW273749] | 0% | 0% | 0% | 0% | 0% | 0% | 13% | 0% | 0% | 0% | 0% | 0% | 0% | 0% | 7% | 0% | 0% | 99.7% | 6% | 0%
CNc1nccc(-c2c(-c3ccc(F)cc3)ncn2C2CCN(C)CC2)n1 [SB-222903] | 0% | 0% | 0% | 0% | 0% | 0% | 0% | 0% | 0% | 0% | 18% | 16% | 10% | 8% | 26% | 1% | 0% | 37% | 0% | 0%
Fc1cccc(COc2ccc(Nc3ncnc4cc[nH]c34)cc2Cl)c1 | 0% | 4% | 0% | 0% | 21% | 7% | 4% | 26% | 0% | 36% | 9% | 0% | 65% | 12% | 21% | 18% | 20% | 47% | 0% | 6%

Source: PMC5540273 (PLoS ONE, 2017)
